The record followed here is PubChem BioAssay (NCATS).

In assay [1] the target is Lysosomal acid glucosylceramidase (Homo sapiens) (UniProt P04062). In words: Glucocerebrosidase-p2 (AID 348; in the data active means potency below about 10 µM; further: potency means the concentration at half of the fitted maximal effect). The conditions noted are these: purified GBA, blue fluorogenic substrate, 40 min. Summed up: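 Compounds titrated from 0.6 nM upwards against 0.2 nM enzyme in pH 5.9 citric acid/KH2PO4, taurocholate, tween-20; blue fluorogenic substrate 80 uM, 40 min room temperature, stopped and read Ex 365/Em 440 for AC50.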
Chain of Lysosomal acid glucosylceramidase (Homo sapiens) (P04062 whole entry, looked up): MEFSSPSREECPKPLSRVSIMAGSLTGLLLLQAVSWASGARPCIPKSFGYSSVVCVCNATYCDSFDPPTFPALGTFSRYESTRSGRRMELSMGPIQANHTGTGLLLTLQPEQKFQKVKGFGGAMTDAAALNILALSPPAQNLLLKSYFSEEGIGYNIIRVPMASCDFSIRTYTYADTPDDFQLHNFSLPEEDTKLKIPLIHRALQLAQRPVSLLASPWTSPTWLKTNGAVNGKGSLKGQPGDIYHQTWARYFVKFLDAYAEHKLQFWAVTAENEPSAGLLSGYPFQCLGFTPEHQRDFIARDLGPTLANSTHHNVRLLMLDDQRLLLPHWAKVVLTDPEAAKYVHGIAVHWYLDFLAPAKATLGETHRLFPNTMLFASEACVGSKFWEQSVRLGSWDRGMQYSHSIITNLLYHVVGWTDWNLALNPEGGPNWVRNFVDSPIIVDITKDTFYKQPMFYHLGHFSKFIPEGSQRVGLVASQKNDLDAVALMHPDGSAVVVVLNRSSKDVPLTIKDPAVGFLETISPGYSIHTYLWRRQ

Assay [2] deals with Cytochrome P450 1A2 (Homo sapiens) (UniProt P05177). The assay can be described thus: p450-cyp1a2 (AID 410; calls by dose curve; further: potency means the concentration at half of the fitted maximal effect). Summed up:
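Luminescent readout of luciferin formed from Luciferin-ME by human CYP1A2; data normalized against complete inhibition by 57 uM furafylline. Enzyme 20nM, substrate 100uM at Km, 100mM KPO4 buffer, 60 min reaction at room temperature.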

Assay [3] concerns the target Glucocorticoid receptor (Homo sapiens) (UniProt P04150). In words: GR-GFP Redistribution (AID 450;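 active means compounds whose dose series gives a full or clear partial fitted curve of increased nuclear translocation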; further: potency means the concentration at half of the fitted maximal effect). The conditions noted are these: U2OS GR-GFP nuclear translocation, laser cytometry, 2 h.
The target is the same in assay [4]. The assay can be described thus: GR-EFC Redistribution (AID 451; calls by dose curve; further: potency means the concentration at half of the fitted maximal effect). The conditions noted are these: CHO-K1 GR-EFC translocation, beta-gal luminescence, 2 h. Summed up:
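CHO-K1 cells expressing nuclear EA and GR-ED fragments of b-gal; compounds titrated up to 46 uM final, 2 h at 37 C. GR nuclear translocation read as complemented b-gal luminescence after 1 h RT detection.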

In assay [5] the target is Mitogen-activated protein kinase 10 (Mus musculus) (UniProt Q61831). The assay can be described thus: JNK3 AlphaScreen Assay (AID 530; active means well fitted curve in either direction with a large enough effect, not every such curve was filed as active;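 further: kinase came from lysate of stimulated human HepG2 cells; signal reports phosphorylation of biotinylated GST-cJun 1-79 at Ser73 with 10 µM ATP; on the % scale 0 is the no-effect control and ±100 the full control effect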). Summed up: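 Pre-activated (IL-1β/TNFα) JNK3 in HepG2 lysates phosphorylates biotin-GST-cJun(1-79), 10 uM ATP; anti-phospho-cJun(Ser73) AlphaScreen read at room temperature, pH 7.6 Tris buffer. Compounds pre-incubated 15 min as titrations.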
In general terms: Alpha assays give light when donor and acceptor beads are brought close together.

Assay [6] addresses 3',5'-cyclic-AMP phosphodiesterase 4B (Homo sapiens) (UniProt Q07343). The assay can be described thus: qHTS Assay for Inhibitors of PDE-IV (AID 607; active means well fitted activation curve with a large enough effect in the main read-out, with a control signal flat, not every such curve was filed as active; further: % of control where 0% means no effect). Put shortly:
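The readout is membrane depolarisation from a cAMP-sensing CNG channel, detected with a potential dye at ex 535/em 590. Cells were HEK293-derived (endogenous PDE-IV) at 1000 cells/well, titrated up to 22.9 uM final.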
A general note: qHTS replaces the single test concentration by a dilution series.

Assay [7] is described as follows: qHTS Assay for Identification of Small Molecule Agonists for Hypoxia Response Element Signaling Pathway (AID 914; active means well fitted activation curve with a large enough effect in the signal ratio, with a control signal flat, not every such curve was filed as active; the % refers to the signal ratio; further: potency means the concentration at half of the fitted maximal effect). The conditions noted are these: ME-180 HRE-bla reporter, beta-lactamase ratio, CoCl2, 17 h; activation: stronger effect = higher value. Put shortly: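 A beta-lactamase reporter under hypoxia response element control in ME-180 cells served as the system. Compound titrations plus EC50 CoCl2 ran 17 h at 37 degrees Celsius; AC50 values were fitted from %Activity.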

Assay [8] addresses Dual specificity protein kinase CLK4 (Homo sapiens) (UniProt Q9HAZ1). In words: qHTS Assay for Inhibitors of CDC-like Kinase 4 (Kinase-Glo Assay) (AID 1770). Further: on the % scale 0 is the no-effect control and ±100 the full control effect; nearly all actives have a fitted effect of over 65% in size. Put shortly: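 Substrate mix (RS peptide 100 uM, ATP 1 uM) dispensed, compound pinned in, then Clk4 added to 25 nM final. Incubated 4.5 h at RT; Kinase-Glo reagent added, luminescence read after 5 min.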
Assay [9] shares this target. The assay can be described thus: qHTS Assay for Inhibitors of CDC-like Kinase 4 (ADP-Glo Assay) (AID 1771). Further: on the % scale 0 is the no-effect control and ±100 the full control effect; nearly all actives have a fitted effect of over 70% in size. Summed up: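 Luminescence from ADP-Glo reports ADP produced by 25 nM Clk4 acting on 100 uM RS repeat peptide with 1 uM ATP over 1 hr at room temperature; residual ATP is depleted before ADP is converted to ATP for detection.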
The target is the same in assay [10]. The assay can be described thus: qHTS Assay for Inhibitors of CDC-like Kinase 4 (ADP-FP Assay) (AID 1795).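 Further: recombinant human CLK4 phosphorylating RS repeat peptide at 1 µM ATP; on the % scale 0 is the no-effect control and ±100 the full control effect; nearly all actives have a fitted effect of over 60% in size.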 Put shortly: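 Clk4 6.25 nM; RS peptide 100 uM; ATP 1 uM; 25 mM Tris pH 7.5, 10 mM MgCl2; 1 h reaction. ADP detected via antibody/orange tracer FP displacement; TG003 positive control.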
Assay [11] is described as follows: Counterscreen qHTS for small molecule stabilizers of the endoplasmic reticulum resident proteome: GLuc-NoTag assay (AID 1508627).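 Further: 0% = thapsigargin alone and -100% = DMSO vehicle control.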 Put shortly:
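SH-SY5Y cells stably expressing constitutively secreted GLuc without SERCaMP tag, exposed to compound for 19 hr, then to 100 nM thapsigargin for 4 hr at 37C. Medium luciferase was read by coelenterazine luminescence without lysis.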

A short description of assay [12]: Cell Viability qHTS for small molecule stabilizers of the endoplasmic reticulum resident proteome (AID 1508629).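 Further: human SH-SY5Y neuroblastoma cells carrying the GLuc-SERCaMP reporter; compound exposure about 46 h in total before the viability read; on the % scale 0 is the no-effect control and ±100 the full control effect.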 The conditions noted are these: cell viability counter-screen, 100 nM thapsigargin for final 4 h.
Assay [13] can be described thus: Stat Signaling Pathway (AID 446; active means well fitted curve in either direction with a large enough effect, not every such curve was filed as active;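 further: ME-180 cervical cancer cells given 40 pM IL-6 alongside compound; SIE-controlled beta-lactamase reporter measured as 460/530 nm FRET emission ratio; on the % scale 0 is the no-effect control and ±100 the full control effect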). The conditions noted are these: ME-180 SIE beta-lactamase reporter, IL-6 stimulated, 5 h; at 7.69 µM (top of the series) unless noted. Summed up:
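Screening format detects activators and inhibitors alike: ME-180 SIE-bla cells stimulated at 40 pM IL-6 for 5 hrs with compound, then dual-emission beta-lactamase read at 405 nm excitation.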

A short description of assay [14]: qHTS Assay for Lipid Storage Modulators (AID 1519; calls by dose curve). The conditions noted are these: Drosophila S3 cells, BODIPY lipid droplet/cell ratio, laser cytometry, cells loaded with oleic acid; for activity change, negative = inhibition: at 57.5 µM (top of the series). Put shortly: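 Cells seeded at 5,000 per well were treated with compounds over a concentration series and loaded with oleic acid (400 uM, as added). Lipid droplet fluorescence (488 nm excitation, 500-530 nm channel) was read by laser-scanning cytometry and normalized to 20 uM Triacsin C.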

Assay [15] is described as follows: Confirmatory qHTS for small molecule stabilizers of the endoplasmic reticulum resident proteome: Secreted ER Calcium Modulated Protein (SERCaMP) assay (AID 1508628). Further: nearly all actives have a fitted effect of over 40% in size. Further: potency means the concentration at half of the fitted maximal effect. Put shortly: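 SH-SY5Y cells stably expressing GLuc-SERCaMP, treated 16 h with compound (primary 1.53, 7.67, 38.3 uM; confirmation 11 concentrations, up to 76.6 uM), then 100 nM thapsigargin for 4 h. Secreted Gaussia luciferase in medium read by coelenterazine luminescence.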

Assay [16] can be described thus: AP1 Signaling Pathway (AID 357; active means well fitted curve in either direction with a large enough effect, not every such curve was filed as active;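 further: ME-180 reporter cells stimulated with EGF at its EC50 level; on the % scale 0 is the no-effect control and ±100 the full control effect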). The conditions noted are these: ME-180 (cervical carcinoma) AP-1-bla reporter, EGF-induced, beta-lactamase ratio, 5 h; at 7.69 µM (top of the series) unless noted. Summed up:
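Read-out was the 460nm/530nm emission ratio (excitation 405nm) after CCF4 loading for 2.5 hours at room temperature. Cells carried an AP-1-driven beta-lactamase reporter, were stimulated with EC50 EGF plus compound for 5 hours, and AC50 values came from titrations.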

Assay [17] in a line: NFAT Signaling Pathway (AID 444; active means well fitted curve in either direction with a large enough effect, not every such curve was filed as active). The conditions noted are these: Jurkat NFAT-bla M1, carbachol, beta-lactamase ratio, 5 h; at 7.69 µM (top of the series) unless noted. Summed up: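 Jurkat cells with NFAT-driven β-lactamase reporter and co-expressed M1 receptor, stimulated with carbachol (final 1 uM, ~EC50), compound titration, 5 h at 37 °C. CCF4 loaded 1 h at RT; 460/530 nm ratio gave %activity and AC50.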

Assay [18] has as its target Cytochrome P450 3A4 (Homo sapiens) (UniProt P08684). In words: qHTS Assay for Activators of Cytochrome P450 3A4 (AID 885). Further: nearly all actives have a fitted effect of over 65% in size. Put shortly:
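Steps: enzyme/substrate mix dispensed; compound added, 10 min RT; NADPH regeneration solution added, 60 min RT; luciferin detection buffer stops reaction; 20 min later luminescence measured.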

Assay [19] concerns the target Ubiquitin carboxyl-terminal hydrolase 1 (Homo sapiens) (UniProt O94782). The assay can be described thus: Inhibitors of USP1/UAF1: Pilot qHTS (AID 504865).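 Further: rhodamine fluorescence freed from ubiquitin-rhodamine substrate followed over time; top concentration of the series differs between compounds; on the % scale 0 is the no-effect control and ±100 the full control effect; nearly all actives have a fitted effect of over 35% in size.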 Summed up:
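In 50mM HEPES pH 7.8 containing 0.5mM EDTA, 1mM TCEP, 0.1 mg/ml BSA and 0.01% Tween-20, 1nM USP1/UAF1 is exposed to compound for 15 min, then Ub-Rho (150nM final) is added and fluorescence is read over time.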

Assay [20] has as its target Cytochrome P450 2D6 (Homo sapiens) (UniProt P10635). The assay can be described thus: qHTS Assay for Inhibitors and Substrates of Cytochrome P450 2D6 (AID 891). Further: potency means the concentration at half of the fitted maximal effect; nearly all actives have a fitted effect of over 60% in size. Summed up: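 Human CYP2D6 (5 nM) with 30 uM Luciferin-ME EGE (at Km) in 100 mM KPO4, compound preincubated 10 min, then NADPH regeneration system for 60 min at room temperature. Luciferin read by luminescence; normalized to 1.43 uM quinidine.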

Assay [21] is described as follows: Confirmation and Secondary Assay for Modulators of Hemoglobin Beta Chain Splicing at IVS2 654 locus (AID 910).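 Further: HeLa cells stably carrying EGFP split by mutant beta-globin IVS2-654 intron; % of control where 0% means no effect.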 Put shortly:
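HeLa cells stably expressing EGFP interrupted by β-globin IVS2-654 intron, seeded overnight in Opti-MEM/2% FCS, then treated 2 days at 37 °C. Restored splicing read as total peak GFP intensity per well by laser scanning cytometry (488 nm excitation, 500–520 nm emission); 500 nM antisense PNA as control.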

Assay [22] is described as follows: Confirmation and Secondary Assay for Modulators of Hemoglobin Beta Chain Splicing at IVS2 705 locus (AID 930).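 Further: HeLa cells stably expressing the EGFP-705 splicing reporter; GFP fluorescence per well restored by corrected splicing of the IVS2-705 intron in EGFP; % of control where 0% means no effect.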 Put shortly: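 Fluorescence gain (488 nm laser, 500-520 nm PMT) reflects restored correct splicing of a mutant IVS2-705 intron inside EGFP in stably transfected HeLa cells after 2-day compound treatment.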
The mark [23] stands for this setting: measured here: cell count channel max response.
The mark [24] stands for this setting: measured here: lipid channel max response.

Each structure is given as a SMILES string. Records with an inconclusive call do not appear. The source made the active and inactive calls. Unless noted, the call rests on the fitted dose curve; in most records, active means well fitted curve in the direction sought with a large enough effect; inconclusive means small, poorly fitted or top-dose-only effect, or another doubt; inactive means no such curve, though single readings can be large; an effect the other way counts as inactive or inconclusive. Some results are limits rather than exact numbers.

Chain of Ubiquitin carboxyl-terminal hydrolase 1 (Homo sapiens) (O94782 whole entry, looked up): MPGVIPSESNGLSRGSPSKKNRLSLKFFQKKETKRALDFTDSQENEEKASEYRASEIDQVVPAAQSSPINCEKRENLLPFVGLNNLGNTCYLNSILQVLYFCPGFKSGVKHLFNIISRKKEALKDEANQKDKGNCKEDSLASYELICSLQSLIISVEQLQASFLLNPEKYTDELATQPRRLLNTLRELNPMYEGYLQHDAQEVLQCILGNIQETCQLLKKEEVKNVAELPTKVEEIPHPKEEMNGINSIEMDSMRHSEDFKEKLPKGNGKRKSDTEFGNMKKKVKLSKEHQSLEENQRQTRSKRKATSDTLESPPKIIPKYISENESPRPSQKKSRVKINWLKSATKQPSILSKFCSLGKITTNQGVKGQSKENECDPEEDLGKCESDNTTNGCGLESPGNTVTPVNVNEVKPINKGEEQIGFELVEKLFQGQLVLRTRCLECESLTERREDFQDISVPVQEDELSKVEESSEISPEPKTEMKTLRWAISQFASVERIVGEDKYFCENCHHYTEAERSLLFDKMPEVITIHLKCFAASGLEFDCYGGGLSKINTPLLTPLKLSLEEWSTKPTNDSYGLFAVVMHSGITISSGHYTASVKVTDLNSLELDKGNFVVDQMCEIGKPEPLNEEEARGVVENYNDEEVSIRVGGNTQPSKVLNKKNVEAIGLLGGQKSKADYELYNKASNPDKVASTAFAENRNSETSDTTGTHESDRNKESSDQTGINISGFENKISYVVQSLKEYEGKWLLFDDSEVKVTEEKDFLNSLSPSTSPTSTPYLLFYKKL
Chain of 3',5'-cyclic-AMP phosphodiesterase 4B (Homo sapiens) (Q07343 whole entry, looked up): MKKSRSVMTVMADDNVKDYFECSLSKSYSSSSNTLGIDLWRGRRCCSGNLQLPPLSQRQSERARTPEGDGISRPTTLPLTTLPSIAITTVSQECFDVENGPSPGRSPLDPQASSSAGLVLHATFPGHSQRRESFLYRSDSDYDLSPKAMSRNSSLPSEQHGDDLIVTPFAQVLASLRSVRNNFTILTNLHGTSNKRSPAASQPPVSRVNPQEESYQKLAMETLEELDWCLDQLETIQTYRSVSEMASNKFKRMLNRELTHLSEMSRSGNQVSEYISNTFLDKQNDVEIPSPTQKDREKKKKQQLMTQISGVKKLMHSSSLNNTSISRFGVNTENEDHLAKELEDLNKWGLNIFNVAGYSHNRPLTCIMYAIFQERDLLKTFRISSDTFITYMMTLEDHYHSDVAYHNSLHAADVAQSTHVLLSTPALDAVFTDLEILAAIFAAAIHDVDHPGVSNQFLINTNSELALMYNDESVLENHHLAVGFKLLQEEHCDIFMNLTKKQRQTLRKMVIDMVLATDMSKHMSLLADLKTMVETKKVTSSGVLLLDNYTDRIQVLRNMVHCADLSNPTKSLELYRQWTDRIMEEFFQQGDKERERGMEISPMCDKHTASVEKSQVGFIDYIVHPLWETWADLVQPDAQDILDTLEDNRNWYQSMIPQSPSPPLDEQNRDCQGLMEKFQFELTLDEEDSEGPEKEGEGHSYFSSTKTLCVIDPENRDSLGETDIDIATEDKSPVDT
Chain of Glucocorticoid receptor (Homo sapiens) (P04150 whole entry, looked up): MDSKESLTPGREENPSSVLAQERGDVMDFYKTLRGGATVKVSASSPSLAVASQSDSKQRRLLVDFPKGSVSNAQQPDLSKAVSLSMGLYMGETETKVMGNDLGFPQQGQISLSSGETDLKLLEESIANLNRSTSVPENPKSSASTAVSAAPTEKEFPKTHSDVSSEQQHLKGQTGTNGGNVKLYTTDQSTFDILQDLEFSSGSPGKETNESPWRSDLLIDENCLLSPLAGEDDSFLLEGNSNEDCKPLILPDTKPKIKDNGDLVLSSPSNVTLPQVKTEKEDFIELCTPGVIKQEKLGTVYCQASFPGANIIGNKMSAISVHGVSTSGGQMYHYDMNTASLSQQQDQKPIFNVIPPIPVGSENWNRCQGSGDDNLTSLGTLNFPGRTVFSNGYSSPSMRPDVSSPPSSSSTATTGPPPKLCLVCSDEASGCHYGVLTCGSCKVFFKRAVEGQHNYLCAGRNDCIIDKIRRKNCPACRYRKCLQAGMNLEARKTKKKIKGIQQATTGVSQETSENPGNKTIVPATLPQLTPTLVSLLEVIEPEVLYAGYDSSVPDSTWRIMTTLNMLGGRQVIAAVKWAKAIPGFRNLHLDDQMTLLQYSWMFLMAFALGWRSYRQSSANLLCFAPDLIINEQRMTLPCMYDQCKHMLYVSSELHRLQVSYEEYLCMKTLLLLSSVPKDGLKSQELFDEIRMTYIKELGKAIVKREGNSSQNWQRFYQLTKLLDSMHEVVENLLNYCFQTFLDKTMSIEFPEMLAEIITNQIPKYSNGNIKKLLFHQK
Chain of Dual specificity protein kinase CLK4 (Homo sapiens) (Q9HAZ1 whole entry, looked up): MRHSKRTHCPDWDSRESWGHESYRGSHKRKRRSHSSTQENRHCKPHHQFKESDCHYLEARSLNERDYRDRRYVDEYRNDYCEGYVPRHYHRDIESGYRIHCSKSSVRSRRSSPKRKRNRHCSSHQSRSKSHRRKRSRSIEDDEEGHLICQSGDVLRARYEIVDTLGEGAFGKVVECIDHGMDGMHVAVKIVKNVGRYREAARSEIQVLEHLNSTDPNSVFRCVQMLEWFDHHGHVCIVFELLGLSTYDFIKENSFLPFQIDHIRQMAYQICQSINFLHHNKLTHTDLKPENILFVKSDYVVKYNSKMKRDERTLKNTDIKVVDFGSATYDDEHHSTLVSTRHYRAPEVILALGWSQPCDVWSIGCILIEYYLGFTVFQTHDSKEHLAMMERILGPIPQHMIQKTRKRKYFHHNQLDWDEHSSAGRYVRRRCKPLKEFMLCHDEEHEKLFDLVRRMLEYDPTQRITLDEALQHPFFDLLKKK
Chain of Cytochrome P450 1A2 (Homo sapiens) (P05177 whole entry, looked up): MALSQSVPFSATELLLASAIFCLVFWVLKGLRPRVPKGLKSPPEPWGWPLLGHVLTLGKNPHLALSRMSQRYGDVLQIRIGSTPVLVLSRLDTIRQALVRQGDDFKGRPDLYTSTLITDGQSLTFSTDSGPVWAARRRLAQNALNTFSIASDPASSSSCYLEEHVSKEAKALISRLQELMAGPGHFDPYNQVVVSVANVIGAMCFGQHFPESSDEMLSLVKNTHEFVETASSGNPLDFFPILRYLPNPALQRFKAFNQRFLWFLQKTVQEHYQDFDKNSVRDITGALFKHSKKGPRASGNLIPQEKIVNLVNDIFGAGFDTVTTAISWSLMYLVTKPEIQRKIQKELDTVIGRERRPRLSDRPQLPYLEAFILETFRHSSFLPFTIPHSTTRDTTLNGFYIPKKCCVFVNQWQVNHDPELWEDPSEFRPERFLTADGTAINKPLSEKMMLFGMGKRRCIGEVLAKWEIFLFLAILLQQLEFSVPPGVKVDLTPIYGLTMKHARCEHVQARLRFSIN
Chain of Cytochrome P450 3A4 (Homo sapiens) (P08684 whole entry, looked up): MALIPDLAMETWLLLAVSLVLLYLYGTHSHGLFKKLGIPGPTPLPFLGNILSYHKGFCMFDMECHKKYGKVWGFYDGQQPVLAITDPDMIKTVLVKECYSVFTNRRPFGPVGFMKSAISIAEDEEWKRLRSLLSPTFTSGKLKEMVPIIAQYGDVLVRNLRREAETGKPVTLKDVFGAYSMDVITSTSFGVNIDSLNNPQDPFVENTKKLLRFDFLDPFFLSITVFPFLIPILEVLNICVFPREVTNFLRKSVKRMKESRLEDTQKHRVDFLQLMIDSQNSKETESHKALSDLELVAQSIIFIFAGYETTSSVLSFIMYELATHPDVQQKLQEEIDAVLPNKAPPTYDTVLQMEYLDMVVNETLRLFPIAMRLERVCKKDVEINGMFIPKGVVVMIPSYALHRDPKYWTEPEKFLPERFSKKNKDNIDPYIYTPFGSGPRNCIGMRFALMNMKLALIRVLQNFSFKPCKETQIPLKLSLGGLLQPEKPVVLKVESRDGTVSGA
Chain of Cytochrome P450 2D6 (Homo sapiens) (P10635 whole entry, looked up): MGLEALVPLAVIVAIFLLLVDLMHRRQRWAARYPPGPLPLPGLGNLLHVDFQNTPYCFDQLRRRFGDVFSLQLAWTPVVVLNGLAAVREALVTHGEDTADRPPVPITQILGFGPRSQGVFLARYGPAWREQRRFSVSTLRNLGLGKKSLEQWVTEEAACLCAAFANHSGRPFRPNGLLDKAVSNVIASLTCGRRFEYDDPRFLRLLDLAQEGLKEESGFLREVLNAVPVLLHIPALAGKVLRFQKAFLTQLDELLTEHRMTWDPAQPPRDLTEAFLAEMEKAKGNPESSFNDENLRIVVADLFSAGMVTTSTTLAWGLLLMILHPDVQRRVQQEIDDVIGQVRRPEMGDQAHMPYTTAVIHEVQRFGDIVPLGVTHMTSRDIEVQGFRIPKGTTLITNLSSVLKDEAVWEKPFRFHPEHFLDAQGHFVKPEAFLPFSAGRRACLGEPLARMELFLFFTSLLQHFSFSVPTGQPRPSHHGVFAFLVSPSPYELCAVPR

`COc1ccc(-n2c(=O)c(-c3ccccc3)nc3cnc(N4CCNCC4)nc32)cc1`: the Potency is > 11.4 µM (inactive) in [1]; 15.8 µM (active) in assay [2]; > 9.22 µM (inactive) in assay [3]; > 46 µM (inactive) in assay [4]; 3.16 µM (active) in assay [7]. Further, the outcome in assay [5] was inactive. Moreover, the Potency result in assay [6], in assay [8], in assay [9], in [10] and in [11] was “inactive” in each case. In addition, the max response in assay [12] is 0.755% (inactive).
Turning to `N#CCCn1c(=O)c(-c2ccc(Cl)cc2)nc2cnc(OCc3ccccc3)nc21`, the Potency in [1] is > 11.4 µM (inactive); in assay [2] it was 2 µM (active); in assay [3] it was > 9.22 µM (inactive); in assay [4], > 46 µM (inactive). Besides, the activity, negative = inhibition in assay [13] is 1.91% (inactive). Also, the outcome in [5] was inactive. Moreover, in [14], the activity change, negative = inhibition is 5.27% (inactive). Besides, the max response came out at 8.68% in assay [14] (setting [23]) and 16.3% in assay [14] (setting [24]). The Potency result in assay [11] and in assay [15] was “inactive” each time.
Turning to `Cc1ccccc1-c1nc(N2CCNCC2)c2ccccc2n1`, the Potency in [1] is > 11.4 µM (inactive); in assay [2] it was 5.01 µM (active); in assay [3] it was > 46 µM (inactive); in [4] it was > 46 µM (inactive); in [15] it was 12.6 µM (active). In addition, the activity change, negative = inhibition in assay [16] was 12.7% (inactive); in [17], 2.71% (inactive); in assay [14], 4.63% (inactive). The activity, negative = inhibition in assay [13] was -10.4% (inactive). Besides, the compound was called inactive in [5]. The Potency entry in [6], in assay [18], in [19] and in [11] was “inactive” in each case. Besides, the max response in assay [14] (setting [23]) is 23.8%; in assay [14] (setting [24]) it was 27.5%.
As to `COc1ccc(-c2nc3cnc(N4CCN(C)CC4)nc3n(-c3ccc(OC)cc3)c2=O)cc1`, the Potency was > 11.4 µM (inactive) in assay [1]; 15.8 µM (active) in [2]; > 9.22 µM (inactive) in assay [3]; > 46 µM (inactive) in assay [4]; 3.16 µM (active) in [7]. Also, the results for the activity change, negative = inhibition in assay [16] and in assay [14] were 41.4% (inactive) and 3.89% (inactive), respectively. In addition, the result in assay [5] was inactive. For the same compound, the Potency result in assay [6], in assay [8], in assay [19], in assay [11] and in [15] was “inactive” throughout. The results for the max response in assay [14] (setting [23]) and in assay [14] (setting [24]) were 28.9% and 29.8%, respectively.
For `COc1ccccc1CNc1ncnc2ccc(-c3ccccc3CN(C)C)cc12`, the Potency in assay [1] was > 11.4 µM (inactive); in [2], 15.8 µM (active); in [3] it was > 46 µM (inactive); in assay [4] it was > 46 µM (inactive); in assay [20], 2.51 µM (active); in assay [15], 10 µM (active). The activity change, negative = inhibition in assay [16] is -6.09% (inactive); in assay [14] it was 5.99% (inactive). Further, in assay [13], the activity, negative = inhibition is -9.28% (inactive). Besides, the compound was called inactive in assay [5], in [21] and in assay [22]. The figures for the max response in assay [14] (setting [23]) and in [14] (setting [24]) were -1.21% and 3.46%, respectively. Besides, the Potency result in assay [19] and in assay [11] was “inactive” each time.
